Screens (PubChem BioAssay)
ERK EGF inh: EGF-driven ERK pathway inhibition. HEK293-V1b, EGF-stimulated phospho-ERK AlphaScreen. Potency, µM (top dose mostly 11.5 µM), inactives show top-dose activity change, negative = inhibition, actives largely listed as inhibitors. 130,000 compounds, 0.41% hits. AID 1454;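 note: plate controls were stimulated vehicle wells for no effect and unstimulated vehicle basal for full effect; nearly all actives have a fitted effect of over 55% in size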
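Concentration-response of compounds against EGF-driven ERK phosphorylation in V1b-expressing HEK293 cells; 30 min preincubation, 5 min EGF, AlphaScreen detection; Normalized to DMSO basal and 25 nM EGF.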
NPSR antagonist: neuropeptide S receptor (human) antagonism, cAMP; Q6W5P4; CHO-NPSR cells, cAMP TR-FRET, antagonist mode; Potency, µM (doses to about 38.3 µM), without a hit: at the top dose activity change, negative = inhibition, hits mostly inhibitors; 220,000 compounds, 1% hits; AID 1461; note: nearly all actives have a fitted effect of over 50% in size
Target sequence (Q6W5P4 whole entry, looked up): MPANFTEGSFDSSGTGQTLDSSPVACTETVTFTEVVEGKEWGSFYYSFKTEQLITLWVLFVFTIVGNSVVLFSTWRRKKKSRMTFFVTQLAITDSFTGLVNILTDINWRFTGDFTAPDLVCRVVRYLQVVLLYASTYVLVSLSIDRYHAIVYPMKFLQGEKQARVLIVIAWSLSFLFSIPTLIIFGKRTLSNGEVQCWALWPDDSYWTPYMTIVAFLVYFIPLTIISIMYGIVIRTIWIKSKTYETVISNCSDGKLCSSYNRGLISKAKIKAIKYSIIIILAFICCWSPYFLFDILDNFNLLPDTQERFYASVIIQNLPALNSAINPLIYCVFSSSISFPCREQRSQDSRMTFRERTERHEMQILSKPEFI
An asterisk follows results filed as active; ? = inconclusive; · = no result given; ! = repeats disagree; [ ] = dose if it differs, or a comment. Many of the other results were omitted from the sample, so hits are more common in it than they were. Calls come from the whole dose curve; as a rule, active = well fitted curve in the direction sought with a large enough effect; inconclusive = small, poorly fitted or top-dose-only effect, or another doubt; inactive = no such curve, though single readings can be large; an effect the other way counts as inactive or inconclusive. Unless noted, % is set by controls: 0 for no effect and ±100 for the full control effect; potency is the fitted concentration of half-maximal effect.

SMILES	ERK EGF inh	NPSR antagonist
CCN1C(=O)/C(=C/C2=Cc3ccccc3OC2C)SC1=S (configuration not stated)	16µM*	1%
FC(F)(F)c1cc(C(F)(F)F)c2ccc(N3CCN(c4ccc(Cl)cc4)CC3)nc2n1	·	0%[46.1 µM]
COC(=O)c1ccccc1C[C@]1(C(=O)OC)C=C[C@H](C)[C@@H](c2ccccc2)N1C(=O)C(F)(F)F	0%	·
CS(=O)(=O)N1CCC2(CC1)CN(Cc1ccc(C#N)cc1)C2	2%	·
Cc1cccc(CNc2ncnc3ccc(-c4cccnc4)cc23)c1	8.9µM*	·
O=C(NS(=O)(=O)c1ccc(F)cc1)O[C@@H]1C(=O)c2cc(Br)ccc2O[C@H]1c1ccc2c(c1)OCO2	-6%	·
COc1ccc(-c2cc(-c3ccccc3)nc(SCC(=O)Nc3ncc(C)s3)c2C#N)cc1	-6%	-21%
Cc1csc2c(N3CCN(C(=O)NC(C)(C)C)CC3)ncnc12	7%[57.5 µM]	-3%
CCN1C(=O)/C(=C2/C=Cc3cc(C)ccc3N2CC)N(C)C1=S	14µM*	-50%
c1ccc(Nc2ncnc3[nH]ncc23)cc1	?	8%
O=C(Nc1nc(-c2ccccc2)cs1)c1cccc([N+](=O)[O-])c1	·	-12%[46.1 µM]
Cc1cccc(N(C(=O)C(F)(F)F)C(C(=O)NC2CCCCC2)c2cccs2)c1 (configuration not stated)	·	-22%[46.1 µM]
C[C@H]1/C=C\CC(=O)NCc2cccc(c2)CNC(=O)N[C@H]1c1ccccc1	0%	·
Cc1ccc(N(NC(=O)C(O)(c2ccccc2)c2ccccc2)C(=O)CCl)cc1	7%	2.5µM*
C[C@@H]1CCC2[C@](C)(CO)[C@@H](O)CC[C@]2(C)[C@]12CCC(CO)(CCO)O2 (some centres not stated)	2%	·
CC(C)[C@H](Nc1ccc(C(F)(F)F)cc1[N+](=O)[O-])C(=O)O	-2%[57.5 µM]	-17%
CC(C)CC(=O)NC(=S)Nc1cccc2nsnc12	-11%	?
COc1cccc([C@@H]2Oc3ccc(Br)cc3C(=O)[C@H]2OC(=O)NS(=O)(=O)c2ccc(F)cc2)c1	-10%	·
CC(C)=CCc1c(O)cc2occ(-c3ccc4c(c3)OCO4)c(=O)c2c1O	22µM*	·
CCCCS(=O)(=O)/C=C\C1C2C=CC(C2)C1S(=O)(=O)CCCC (configuration not stated)	·	-5%[46.1 µM]
COc1cccc(Nc2ncc3nc(C)c(=O)n(CCC#N)c3n2)c1	20%	·
CN1/C(=C\C=C2/C(=O)Oc3ccccc3C2=O)C(C)(C)c2ccccc21	6%	-17%
Cc1ccc(C)c(Nc2ncnc3nc[nH]c23)c1	·	-11%[46.1 µM]
FC(F)(F)C(Oc1nc(NC2CCCCC2)nc(N2CCOCC2)n1)C(F)(F)F	·	10µM*
CCCCCCN1C=CC(=C/C=C(\C#N)C(=O)OCC)C=C1	·	-27%[46.1 µM]
SMILES	ERK EGF inh	NPSR antagonist
COc1ccc(/C=C2\SC(=O)N(CC(=O)NNC(=O)c3ccccc3O)C2=O)cc1OC	13µM*	-18%
CCCCCCCCCCCCC/C=C/[C@@H](O)[C@H](CO)NC(=O)CCCCCCCCCCCCCCC	0%	·
COc1ccc(-c2nnc3n2N=C(C)CS3)cc1	·	-20%[46.1 µM]
CC(C)[C@@H](CC(=O)N[C@@H]1CCCC[C@H]1C(=O)N[C@H](CC(=O)N[C@@H](CCC(=O)O)CC(=O)O)Cc1ccccc1)NC(=O)C[C@H](Cc1ccccc1)NC(=O)[C@@H]1CNCC[C@H]1N	4%	·
NCC1OC(n2cnc3c(=O)[nH]c(N)nc32)C(O)C1O (configuration not stated)	13%	·
C[C@]12C[C@H](O)CC(CO)(CO)C1[C@H](O)C[C@@]13CC4[C@@H](CC12)[C@@]4(C)C3 (some centres not stated)	4%	·
CC1=NN2C(=N)/C(=C\c3cc(C)n(-c4cccc(C)c4)c3C)C(=O)N=C2S1	0%[57.5 µM]	13µM*
COC(=O)C1=C(C(=O)OC)SC(=C2C(=S)C(C)(C)N(C(=O)C(C)C)c3ccccc32)S1	·	10µM*
CC(=O)OCCC(C)CCC=C(C)C (configuration not stated)	27%	·
CC(=O)C1=C(O)C=C2Oc3c(C(C)=O)c(O)c(C)c(O)c3C2(C)C1=O (configuration not stated)	2%	·
CCOC(=O)c1c(-c2ccc(C)cc2)csc1NC(=O)c1cc2ccccc2oc1=O	·	10µM*
O=C(O)c1cc(-c2ccccc2)nc2ccccc12	1%	-13%
O=C(c1cc(C(F)(F)F)cc(C(F)(F)F)c1)N1CCC2(CC1)CN(c1ncccn1)C2	7%	·
Cc1ccc(N/C(N)=N/c2nc(C)cc(N3CCCCC3)n2)c(C)c1	?	10µM*
Cc1sc2ncnc(Nc3ccc(O)cc3)c2c1C	28µM*	-2%
CN=c1scc(-c2ccccc2F)n1/N=C/c1ccc[nH]1	-3%	11%
CC1CCCC(C)N1/N=C/C=C/c1ccccc1[N+](=O)[O-] (configuration not stated)	20µM*	-20%
COC(=O)N[C@@H](/C=C/c1ccccc1)C[N+](=O)[O-]	-4%	·
